Measured values from PubChem BioAssay (NCATS).
Several values for one entry are separate records, joined by “and”; a condition that tells them apart may be missing. Identical values can stand only once. Results filed as inconclusive are left out. Values without a mark were called inactive. Activity calls are given as the source filed them. Calls come from the whole dose curve; as a rule, active = well fitted curve in the direction sought with a large enough effect; inconclusive = small, poorly fitted or top-dose-only effect, or another doubt; inactive = no such curve, though single readings can be large; an effect the other way counts as inactive or inconclusive.

What was measured:
[1] = Viability qHTS for spleen associated tyrosine kinase inhibitor (SYKi) naive MV4-11 cells (AID 1963823); note: nearly all actives have a fitted effect of over 40% in size
In short: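 Luminescence from CellTiter-Glo, developed 10 min at room temperature, gave viability of MV4-11 cells never exposed to SYK inhibitor. Cells (500/well) had been incubated with compounds for 72 hr under standard culture conditions.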

[2] = Viability qHTS for spleen associated tyrosine kinase inhibitor (SYKi) drug resistant MV4-11 cells (AID 1963824); note: nearly all actives have a fitted effect of over 35% in size
In short: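 SYK inhibitor-resistant MV4-11 AML cells, 500 per well, added to predispensed compounds and incubated 72 hr at 37 C, 5% CO2. Viability measured by CellTiter-Glo luminescence after 10 min at room temperature.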

[3] = Cellular viability qHTS for adrenocortical cancer (ACC) cell line SW-13 (AID 1963989); conditions: SW-13 ACC cells viability, CellTiter-Glo, 48 h; activity (max response): stronger effect = lower value; note: nearly all actives have a fitted effect of over 65% in size;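 for activity (max response): cells grown in serum-free medium with ITS supplement; % is set by controls: 0 for no effect and ±100 for the full control effect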
In short: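 SW-13 cells in ITS-supplemented serum-free DMEM were plated overnight, then exposed for 48 h at 37C to compound titrations (up to 46 uM final). Viability was read by CellTiter-Glo luminescence; four-parameter logistic fits gave IC50 and efficacy.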
Potency is the fitted concentration of half-maximal effect.

Compound | Potency [1] | Potency [2] | Potency [3] | activity (max response) [3] [%]
CCCCCCC[N+](CC)(CC)CCCCc1ccc(Cl)cc1 | 1.68 µM (active) | 2.11 µM (active) | 5.8 µM (active) | –
O=C(Nc1ccc(OC(F)(F)Cl)cc1)c1cnc(N2CC[C@@H](O)C2)c(-c2ccn[nH]2)c1 | 5.9 µM (active) | 6.61 µM (active) | 20 µM (active) | –
Cn1c(=O)c2c(ncn2CCO)n(C)c1=O | inactive | inactive | – | -10.8
C=C1c2cccc(O)c2C(O)=C2C(=O)[C@]3(O)C(O)=C(C(N)=O)C(=O)[C@@H](N(C)C)[C@@H]3[C@@H](O)[C@H]12 | inactive | inactive | – | 3.29
CCCNC(=O)[C@H]1O[C@@H]1C(=O)N[C@H](C(=O)N1CCC[C@H]1C(=O)OC)C(C)CC (some centres not stated) | 1.66 µM (active) | 0.934 µM (active) | 10 µM (active) | –
O=C(O)[C@@H]1[C@H]2C[C@H]3c4[nH]c5ccccc5c4CCN3C[C@@H]2CC[C@@H]1O | 2.66 µM (active) | 5.96 µM (active) | – | 3.73
COc1cc(C)c(/C=C/C(C)=C/C=C/C(C)=C/C(=O)O)c(C)c1C | 2.35 µM (active) | 4.68 µM (active) | – | -22.4
CC[C@@]1(O)C(=O)OCc2c1cc1n(c2=O)Cc2c-1nc1ccccc1c2CCNC(C)C | 0.0059 µM (active) | 0.0059 µM (active) | 0.0823 µM (active) | –
COc1cc2c(cc1OC)C(=O)CC2 | inactive | inactive | – | 12.7
C#C[C@]1(O)CC[C@H]2[C@@H]3CCC4=Cc5oncc5C[C@]4(C)[C@H]3CC[C@@]21C | 15 µM (active) | 8.41 µM (active) | – | 0.351
CCc1cc(/C(C)=N/OCc2ccc(C3CCCCC3)c(C(F)(F)F)c2)ccc1CN1CC(C(=O)O)C1 | 18.6 µM (active) | 14.8 µM (active) | – | -17.6
CC[C@H](Nc1ncnc2nc[nH]c12)c1oc2ccccc2c(=O)c1-c1cccc(F)c1 | 5.9 µM (active) | 14.8 µM (active) | – | -13.2
CC(C)(NS(=O)(=O)c1ccc2c(Cl)cnc(N=C(N)N)c2c1)C(=O)O | inactive | inactive | – | 5.36
Nc1ncnc2c1ncn2[C@@H]1O[C@H](CO)C[C@H]1O | inactive | inactive | – | -9.5
CCNC1(C(N)=O)CCN(c2ncnc3c2nc(-c2ccccc2Cl)n3-c2ccc(Cl)cc2)CC1 | 7.42 µM (active) | 16.6 µM (active) | – | -4.01
NC(=O)c1cccc2c(NC(CN3CCC3)c3ccc(Cl)c(C(F)(F)F)c3)ncnc12 (configuration not stated) | 1.48 µM (active) | 2.35 µM (active) | 14.1 µM (active) | –
O=c1sn(-c2cccc3ccccc23)c(=O)n1Cc1ccccc1 | 14.6 µM (active) | 11.6 µM (active) and 8.33 µM (active) | – | -18.3
CCCCCCCC/C=C\CCCCCCCC(=O)NCc1ccc(O)c(OC)c1 | inactive | 0.668 µM (active) | 3.26 µM (active) | –
Cn1cc(-c2ccc(S(=O)(=O)n3ccc(/C=C/C(=O)Nc4ccccc4N)c3)cc2)cn1 | 651 nM (active) and 934 nM (active) | 580 nM (active) and 742 nM (active) | 0.794 µM (active) | –
Cc1cc(C(=O)Nc2cc(Nc3ccc4c(/C=C/c5ccccn5)n[nH]c4c3)ccc2F)n(C)n1 | 9.2 µM (active) and 5.25 µM (active) | 9.2 µM (active) and 5.25 µM (active) | 22.4 µM (active) | –
CCN(CC)C(=O)N1CCN(C)CC1 | inactive | inactive | – | -0.284
CN(C)CCCOC1(Cc2ccccc2)CCCCCC1 | inactive | inactive | – | 2.61
N#Cc1ccc(COC[C@H]2O[C@@H](n3c(NCc4ccc(Cl)c(Cl)c4)nc4c(N)ncnc43)[C@H](O)[C@@H]2O)cc1 | 4.68 µM (active) | 2.52 µM (active) and 3.32 µM (active) | 25.1 µM (active) | –
CCC(=O)O[C@H]1[C@H](O[C@@H]2[C@@H](C)[C@H](O[C@H]3C[C@@](C)(OC)[C@@H](O)[C@H](C)O3)[C@@H](C)C(=O)O[C@H](CC)[C@@](C)(O)[C@H](O)[C@@H](C)C(=O)[C@H](C)C[C@@]2(C)O)O[C@H](C)C[C@@H]1N(C)C | inactive | inactive | – | 0.809
